# PubChem BioAssay AID488896 (Broad Institute, 2010)
# The whole screen tested about 320,000 compounds, of which about 3,100 (0.97%) were called active. The full list was thinned out, with actives kept by preference. A number with no mark means an inactive call.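 Rule for the calls: active = mean replicate inhibition of at least 70% and a set share of replicates each scoring 70 or more; inconclusive = meets just one of the two criteria; inactive = fails both criteria.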 Non-standard residues stand in square brackets, D forms with d. Residues, ends and D or L forms follow the SMILES beside them. ξ: configuration not given here. Ac5c = NC1(C(=O)O)CCCC1; ξS = NC(CO)C(=O)O
# Target: Scavenger receptor class B member 1 (Mus musculus) (UniProt Q61009)
# Sequence (Q61009 whole entry, looked up): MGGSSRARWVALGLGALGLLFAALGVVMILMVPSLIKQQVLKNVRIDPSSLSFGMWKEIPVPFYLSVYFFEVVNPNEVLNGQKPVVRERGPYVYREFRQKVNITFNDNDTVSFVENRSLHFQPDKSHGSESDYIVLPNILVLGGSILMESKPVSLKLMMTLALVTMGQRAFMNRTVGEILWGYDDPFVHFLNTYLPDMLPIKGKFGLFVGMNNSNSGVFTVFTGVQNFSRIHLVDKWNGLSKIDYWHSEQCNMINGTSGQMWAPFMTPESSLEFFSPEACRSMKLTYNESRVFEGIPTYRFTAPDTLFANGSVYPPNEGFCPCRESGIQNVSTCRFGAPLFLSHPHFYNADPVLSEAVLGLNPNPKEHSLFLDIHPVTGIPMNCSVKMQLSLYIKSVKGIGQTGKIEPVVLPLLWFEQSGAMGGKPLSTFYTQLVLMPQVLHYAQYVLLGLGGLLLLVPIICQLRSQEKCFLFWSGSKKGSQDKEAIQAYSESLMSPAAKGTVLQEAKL
# Experiment: mouse SR-BI DiI-HDL uptake blockers – ldlA[mSR-BI] cells, fluorescence, single point, primary screen (AID 488896);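 note: 0% = median of neutral control wells and 100% = median of positive control wells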
# Conditions: ldlA[mSR-BI] CHO cells, 3 h, at 12.5 µM, hits give high values
row,Structure (SMILES),inhibition
1,C/C(=N\NC(=O)c1ccc2ccccc2c1)c1cccnc1,-22.1%
2,COc1ccc(C(CNC(=O)c2cccc(S(=O)(=O)Nc3ccc(Br)cc3)c2)N(C)C)cc1 (configuration not stated),-24.3%
3,O=C(Nc1ccc(S(=O)(=O)N2CCOCC2)cc1)C1CCN(S(=O)(=O)c2ccc(Cl)cc2)CC1,-8.47%
4,COc1ccc(CCNc2nc(-c3cccc(NC(C)=O)c3)cs2)cc1OC,75.5% (active)
5,O=C(Nc1cccc(Br)c1)C1CC(=O)N(C2CCCC2)C1 (configuration not stated),-9.43%
6,CCOc1cc(N2CCOCC2)c(OCC)cc1NC(=O)c1cc(C)nc2ccccc12,20.8%
7,COc1ccc(NC(=O)c2cc(-c3cc(OC)c(OC)c(OC)c3)nc3ccccc23)c(OC)c1,78.3% (active)
8,COC[C@@H]1NS(=O)(=O)c2ccc(Br)cc2O[C@H]1c1ccccc1,5.43%
9,COc1cccc(C(=O)Nc2cc3c(cc2Br)OCCCO3)c1,83.6% (active)
10,CCC1([N+](=O)[O-])COC(c2ccc(C(C)C)cc2)OC1 (configuration not stated),-13.9%
11,Oc1ccc(-c2nc3ccccc3nc2-c2ccc(O)cc2O)c(O)c1,26%
12,O=C(N/N=C/c1ccccc1O)C1CCCC1,4.81%
13,COC(=O)c1c(NC(C)=O)sc(C(=O)Nc2ccccc2OC)c1C,71.5% (active)
14,Oc1c(Cl)cc(Cl)c(Cl)c1Cc1c(O)c(Cl)cc(Cl)c1Cl,78.2% (active)
15,COc1ccc(-c2nc3c(s2)CCc2onc(-c4ccc(Br)cc4)c2-3)cc1,58.7%
16,CCC1(C)COC(c2ccc(OC)c(OC)c2)OC1 (configuration not stated),-11.4%
17,CCOc1ccc(NC(=O)c2ccc(NC(=O)COC(=O)c3ccc(NC(=O)CC#N)cc3)cc2)cc1,57.5%
18,COc1cccc(C(=O)N/N=C(\C)c2cccc(NC(=O)c3ccc(F)cc3)c2)c1OC,61%
19,CCCCCCC(=O)Nc1nc(C)c(-c2csc(Nc3cc(Cl)ccc3OC)n2)s1,97.4% (active)
20,COc1cc(CN2CCC(C(N)=O)CC2)ccc1OCc1ccccc1,-14.9%
21,CC1(C)Cc2cccc(OCC(=O)N3CCN(c4ccc([N+](=O)[O-])cc4)CC3)c2O1,71.3% (active)

row,Structure (SMILES),inhibition
1,COc1cccc(/C=C2\Sc3ccc(C(=O)NCC4CCCO4)cc3N(C)C2=O)c1 (configuration not stated),76.6% (active)
2,COc1ccc(-c2cc(C(=O)Nc3ccccc3O)c3ccccc3n2)cc1,41.1%
3,CC1CN(Cc2ccco2)C(=S)N(c2ccccc2)C1=O (configuration not stated),-33.1%
4,O=C(NCC1CCCCC1)NCC1CCCCC1,-12.9%
5,Cc1ccc(C)c(NS(=O)(=O)c2ccc(OCC(=O)NCc3cccnc3)cc2)c1,-23.5%
6,Cc1cccc(NC(=O)CSc2nnc(-c3ccco3)o2)c1,-5.55%
7,Cc1ccc(SCc2c(C(=O)N/N=C/C3CC=CCC3)nnn2-c2nonc2N)cc1 (configuration not stated),-16.5%
8,COc1ccc(-c2c(C)cc3oc(=O)cc(-c4ccccc4)c3c2C)cc1OC,66.6%
9,CC(C)c1cc(N=O)cc(C(C)C)c1O,-19.1%
10,NC(=O)c1ncn([C@@H]2O[C@H](CNCc3cnc(N4CCOCC4)s3)[C@@H](O)[C@H]2O)n1,12%
11,O=[N+]([O-])c1ccc(C=NN=Cc2ccc([N+](=O)[O-])cc2)cc1,27%
12,CCC(=O)Nc1ccc(S(=O)(=O)NCC2CCCO2)cc1 (configuration not stated),16.2%
13,Cc1cccc(NC(=O)c2sc3nc4c(c(-c5ccco5)c3c2N)CCC4)c1,77.8% (active)
14,CN(C)C(=S)N=c1ssc(=S)n1Cc1ccco1,0.753%
15,O=C(Cc1ccc(Cl)cc1)c1ccccc1,1.95%
16,CC1(C)C(=O)CCC2(C)C1=CCC1C2C(=O)CC2(C)C1CCC2(O)C(=O)CO (configuration not stated),-7.32%
17,CN(CCc1ccccc1)C(=O)c1cccc(NC(=O)Cc2cccc(NC(=O)C3CCCN(C(=O)C4CCC4)C3)c2)c1 (configuration not stated),26.9%
18,O=c1ccn([C@@H]2O[C@H](CNS(=O)(=O)c3cc4ccccc4s3)[C@@H](O)[C@H]2O)c(=O)[nH]1,-11%
19,COc1cccc2oc(CCc3ccccc3)cc(=O)c12,-4.54%
20,O=c1[nH]c(=S)[nH]c(O)c1/C=C1\C=Nc2ccccc21,-12.1%
21,CCN1/C(=C/C(=S)Nc2ccccc2)Sc2ccccc21,80.2% (active)

row,Structure (SMILES),inhibition
1,COc1ccc2sc(-c3ccc(S(C)(=O)=O)cc3)c(C#Cc3cncn3C)c2c1,13.9%
2,COc1ccc(/C=N/N=C2/C(=O)Nc3ccccc32)cc1O,-2.91%
3,CC(=O)OC1CCC2C3CCC4=C(CC(F)C(=O)C4)C3CCC12C (configuration not stated),3.99%
4,O=S(=O)(Cc1ccc(Cl)cc1Cl)c1ccc(Cl)cc1,15.8%
5,CC1CCCN(C(=O)Cn2c(=O)oc3cc(S(=O)(=O)N4CCCCC4C)ccc32)C1 (configuration not stated),-29.3%
6,CC(C)(C)c1nnc2sc(SCC(O)=C(C#N)c3nc4ccccc4[nH]3)nn2c1=O,22.5%
7,COc1ccc(-c2sc3ccc(OC)cc3c2C#Cc2ccccn2)cc1,56.6%
8,CCOC(=O)/C(=C\c1ccc([N+](=O)[O-])cc1)C(=O)c1cc(C(C)=O)c(Nc2ccccc2)s1,80.9% (active)
9,COc1cc(NC(=O)c2cccs2)ccc1NC(=O)c1ccccc1Cl,83.3% (active)
10,CN(C(=O)c1ccc(NC(=O)Cc2cccc(NC(=O)C3CCN(C(=O)c4ccccc4)CC3)c2)cc1)C1CC1,15%
11,C=CCNC(=O)/C(=C\c1cccc([N+](=O)[O-])c1)NC(=O)c1ccccc1,-15%
12,O=C1C(Cl)=C(Oc2ccccc2)C(=O)c2ccccc21,13.1%
13,Cc1ccc2c(O)c(Cc3ccccc3)c(=O)[nH]c2n1,7.66%
14,CCOc1ccc(NC(=O)c2ccc(NC(=O)CN3C(=O)C(=O)N(CC(C)C)C3=O)cc2)cc1,75.7% (active)
15,CCCCNCCS(=O)(=O)NCc1ccccc1,-2.76%
16,COc1ccc(Cl)cc1C=CC=NNC(=O)c1ccncc1,70%
17,Cc1ccc(C)c(NC(=O)CN(C)C(=O)COc2ccc3ccccc3c2)c1,2.83%
18,OCCN1CCN(c2nnc(-c3ccccc3)c3ccccc23)CC1,3.57%
19,COc1ccc(-c2nnn(CC(=O)N(CCO)C(C(=O)NC3CCCC3)c3ccc(F)cc3)n2)cc1 (configuration not stated),10.5%
20,COc1ccc(NC(=O)c2cc3nc(-c4ccccc4)cc(C)n3n2)cc1OC,-10.7%
21,COc1cccc(NC(=O)CN2CCN(CC(=O)Nc3ccccc3Cl)CC2)c1,19.8%

row,Structure (SMILES),inhibition
1,Nc1cccc(-c2cc(-c3ccccc3)nc(-c3cccc(N)c3)n2)c1,102% (active)
2,c1ccc(-c2nnc(N3CCOCC3)c3ccccc23)cc1,27.8%
3,CS(=O)(=O)c1ccc2nc(NC(=O)C3C4C=CC(C4)C3C(=O)O)sc2c1 (configuration not stated),5.33%
4,CC(C)(C)C(=O)Nc1cccc(-c2ccc[nH]2)n1,-5.41%
5,COc1ccc2c(c1)C(=O)CC(c1ccccc1)O2 (configuration not stated),17.3%
6,O=C(NC1=CC(=O)c2ccccc2C1=O)c1ccccc1,2.35%
7,CCOC(=O)C(CO)NC(=O)C1(NC(C)=O)CCCC1 (configuration not stated) (Ac-[Ac5c]-[ξS]-OEt),-1.77%
8,CCOc1ccc(-n2c(O)c(/C=N/Nc3nc(C)cc(C)n3)c3ccccc3c2=O)cc1,34.2%
9,COc1cc(O)c2c(=O)c3c(O)c(O)ccc3oc2c1OC,10.1%
10,Cc1c(Cl)c([N+](=O)[O-])nn1Cc1ccc(C(=O)N/N=C\c2cc(Cl)ccc2O)o1,129% (active)
11,O=C1CC(c2ccccc2)C(=O)N2C(=O)CC(c3ccccc3)C(=O)N12 (configuration not stated),-16.5%
12,CCOc1ccc2c(c1)C(c1ccc(C)cc1)=NNC(c1ccc(C)cc1)=N2,85.5% (active)
13,COc1ccc(C(=O)NCCCN2CCOCC2)cc1Br,-15.8%
14,CC(=O)c1ccc(NC(=O)Nc2ccc([N+](=O)[O-])cc2C)cc1,26.8%
15,c1ccc(-c2c[nH]c(-c3ccccc3)c2)cc1,9.83%
16,Cc1ccc(NC(=O)c2ccc(S(=O)(=O)NCC3CCCO3)cc2)cc1C (configuration not stated),51.6%
17,NC(=O)C1CCN(C(=O)c2cc(S(=O)(=O)N3CCN(c4ccccc4)CC3)ccc2Cl)CC1,-3.45%
18,C(=N\N1CCN(c2ccccn2)CC1)/C1=C(N2CCOCC2)C(=C/c2ccccc2)/CC1,95.8% (active)
19,CC(NC(=O)c1ccccc1)C(=O)OCC(=O)Nc1cccc(S(=O)(=O)N2CCCC2)c1 (configuration not stated),-1.56%
